A selection: hits, their analogues and other compounds. The true share with any hit is near 6.6%.
Autofluor counter = compound fluorescence in toxin protease inhibitor counterscreen. compound autofluorescence counterscreen, microsphere flow cytometry; hits give high values. fluorescence intensity (no concentration beside the values). 3.1% of 360,000 active. AID 624483; in the data active = fluorescence intensity above about 16000; inconclusive = no clear call, values can overlap the other calls
BoNT-F LC inh = blocks Botulinum neurotoxin F light chain protease; AID 588497; 0.22% of 360,000 active; inhibition, % at 10 µM; Multiplex microsphere protease cleavage assay, flow cytometry; in the data active = inhibition above about 35%, passing the limit was not always enough; inconclusive = no clear call, values can overlap the other calls
Anthrax LF inh2 = inhibitors of Bacillus anthracis lethal factor protease; P15917; multiplex microsphere protease cleavage assay, LF; inhibition, % at 10 µM; 0.12% of 360,000 active
Mtb FBA inh = inhibits M. tuberculosis FBA enzyme | P9WQA3 | purified M. tuberculosis FBA, fluorescence read-out | inhibition, % at 1 µM | 2.3% of 360,000 active; in the data active = inhibition above about 27%
Target sequence (P9WQA3 whole entry, looked up): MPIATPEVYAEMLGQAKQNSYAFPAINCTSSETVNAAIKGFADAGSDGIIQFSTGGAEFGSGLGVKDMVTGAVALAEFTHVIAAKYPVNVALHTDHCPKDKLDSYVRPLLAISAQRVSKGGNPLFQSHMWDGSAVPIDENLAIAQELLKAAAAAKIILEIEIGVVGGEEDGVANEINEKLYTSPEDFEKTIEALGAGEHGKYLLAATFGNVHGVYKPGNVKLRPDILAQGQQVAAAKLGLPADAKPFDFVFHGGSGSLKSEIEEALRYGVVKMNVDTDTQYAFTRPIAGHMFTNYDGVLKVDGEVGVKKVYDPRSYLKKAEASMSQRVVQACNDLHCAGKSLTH
BoNT-A LC inh2 = inhibitors of Botulinum neurotoxin A light chain protease; multiplex microsphere protease substrate cleavage, flow cytometry; AID 588499; inhibition, % at 10 µM; 0.17% of 360,000 active
GDH-TPI inh = counter-screen for M. tuberculosis FBA inhibitors: GDH-TPI coupled enzymes; GDH-TPI coupled enzyme counterscreen, NADH absorbance; inhibition, % at 4.8 µM; 1.2% of 360,000 active; in the data active = inhibition above about 30%
Each line names hits and unclear results; the compound was inactive in the other large screens; ! = not confirmed by another sample. Cut-off read from the data, not from the text of the source, unless noted: active = inhibition above about 30%; inconclusive = no clear call, values can overlap the other calls; inactive = below that.

O=C(COc1ccc2ccccc2c1Br)Nc1ncn[nH]1	Autofluor counter 21352
COc1cccc(Cn2c(=S)[nH]c3ccc(N4CCOCC4)cc3c2=O)c1	Autofluor counter 20640
CC(Oc1cccc(Cl)c1)c1ccnc2nc(/N=C/N(C)C)nn12 (stereo unspecified)	none
CCC(=O)N1N=C(c2ccc(C)o2)CC1c1ccc(Br)cc1 (stereo unspecified)	none
Cc1ccc(N=Cc2ccc[nH]2)c(O)c1	Autofluor counter 21732, BoNT-A LC inh2 inconclusive
Cc1cc(-c2nc3ccccc3[nH]2)ccc1N	Mtb FBA inh 174
COc1ccc(-c2csc(C(C)(NC(C)=O)c3ccccc3)n2)cc1 (stereo unspecified)	none
O=C(CCCCCNC(=S)Nc1ccccc1)C[N+](=O)[O-]	none
S=c1[nH]nc(C2CC2c2ccc(Cl)cc2)n1-c1ccc(Cl)cc1 (stereo unspecified)	none
Cc1nc2ncnn2c(C)c1CCC(=O)NCCC1=CCCCC1	Autofluor counter 20756
COc1ccc2cc3cc(C(=O)NCCN4CCc5ccccc5C4)oc3nc2c1	Mtb FBA inh 188.1, GDH-TPI inh 37.6
Cc1cc(C)c(C)c(S(=O)(=O)NCC(=O)N2CCCC2)c1C	Autofluor counter 20412
Cc1nnc2ccc(N3CCCC3)nn12	none
O=C(c1ccc(Cn2cc(Cl)c([N+](=O)[O-])n2)cc1)N1CCN(Cc2ccccc2)CC1	none (no result: Autofluor counter, BoNT-F LC inh, Anthrax LF inh2, BoNT-A LC inh2)
Cc1cccc(NC(=S)NNC(=S)NCc2ccccc2)c1	Autofluor counter 22617
O=C(c1ccccc1)c1ccc(Oc2ccc([N+](=O)[O-])cc2[N+](=O)[O-])cc1	none
Cc1n[nH]c(C)c1C(=O)CC1(O)C(=O)N(CCc2ccccc2)c2ccc(Br)cc21 (stereo unspecified)	none
COc1ccc(C)cc1NC(=O)CSc1nnc(-c2ccccn2)n1Cc1ccco1	Autofluor counter 21479, BoNT-A LC inh2 inconclusive
CCCn1c(COc2ccccc2)nc2ccccc21	BoNT-F LC inh 42
C=C(C)CSC1=C(C#N)C(c2ccccc2Cl)CC(=O)N1 (stereo unspecified)	Autofluor counter 23035
COc1ccc(-c2nnn(CC(=O)N(CC(=O)NCCC(C)C)c3ccccc3)n2)cc1OC	Autofluor counter 21028
O=C1CC(=O)C(n2cncn2)C(c2cccc(Cl)c2)C1 (stereo unspecified)	Autofluor counter 21751
COc1cccc(/C=C2\SC(=S)N(N3C(=O)CCCC3=O)C2=O)c1	none
CC(=O)Nc1ccc(NC(=O)COc2ccc(-c3ccc(C#N)cc3)cc2)cc1	none
COc1ccccc1CNc1nc(Nc2ccccc2OC)c2sccc2n1	none
Cc1ccc(C(=O)NN=Cc2ccc3c(c2)OCO3)cc1	GDH-TPI inh 35
CC1CCN(C(=O)COC(=O)c2ccccc2NC(=O)c2ccco2)CC1	none
O=c1ccn([C@@H]2O[C@H](CNCc3ccc(-n4cccn4)cc3)[C@@H](O)[C@H]2O)c(=O)[nH]1	none
COc1ccc2[nH]c(=O)c(CN(C(=O)c3cccnc3)c3cc(C)ccc3C)cc2c1	Autofluor counter 18114
COc1cc2ccccc2cc1C(=O)Nc1ccc(C)cn1	none
NS(=O)(=O)c1cc(C(=O)N=Nc2c(O)[nH]c3ccccc23)ccc1Cl	GDH-TPI inh 34
COc1ccc(NS(=O)CCCc2ccccc2)cc1 (stereo unspecified)	none (no result: GDH-TPI inh)
COc1cc(OC)cc(-c2c(C#Cc3ccsc3)c3cc(-c4ccc5[nH]ccc5c4)ccc3n2C)c1	GDH-TPI inh 44
Cc1ccc2c(c1)c1c(n2C)C(C(N)=O)CCC1 (stereo unspecified)	Autofluor counter 22355
COc1ccc2c(C)c(CCC(=O)NCCCN3CCCC3=O)c(=O)oc2c1C	Mtb FBA inh 116
c1ccc2c(c1)CCN(c1nc3ccccc3n3cnnc13)C2	none
CC(C)(C)c1ccc(COn2ccnc2)cc1	none
CCCS(=O)(=O)NC(=O)C1(C)CCN(C(=O)c2cccc(C)c2C)C1 (stereo unspecified)	none
CC(=O)N(Cc1cccnc1)Cc1cc2ccccc2[nH]c1=O	Autofluor counter 23316
COc1ccc(-[n+]2c(-c3ccccc3)cc(-c3ccc(C)cc3)cc2-c2ccccc2)cc1	none
COC(=O)c1ccc(NC(=O)COc2ccc(S(=O)(=O)N3CCCCC3)cc2)cc1	Autofluor counter 23051
COCCN(CCOC)Cc1c(O)ccc2c3c(c(=O)oc12)CCC3	Mtb FBA inh active
O=c1[nH]nc(N/N=C/c2ccc(Cl)cc2Cl)c(=O)[nH]1	GDH-TPI inh 38
CCn1c(NC(=O)c2ccc(C)cc2)c2ccccc2nc1=O	none
CCCCN1C[C@H](C)[C@@H](CC(=O)NC)C1=O	none
CCCn1c(SCC(=O)Nc2nonc2C)nnc1-c1ccoc1C	Mtb FBA inh active
O=C(N/N=C/c1c(O)n(-c2ccccc2)c(=O)[nH]c1=O)c1ccncc1	GDH-TPI inh 31
COc1cc(OC)c(C(=O)OCC(=O)N(Cc2ccccc2)C(C)(C)C)cc1OC	none
Cc1c(C)c2c(OCC(=O)O)cc3c(c2oc1=O)CCC(C)(C)O3	Mtb FBA inh active
CC12CCC(C(=O)Nc3cccc(Cl)c3Cl)([C@H](Br)C1=O)C2(C)C (stereo partly specified)	Mtb FBA inh 113
COc1ccc(NS(=O)(=O)c2cc(NC(=O)CCc3ccccc3)ccc2N2CCOCC2)cc1	none
CCn1nnc(NC(=O)c2cc3ccccc3o2)n1	Autofluor counter 21445
Cn1c(=O)cc(OCC(=O)N2CCCc3ccccc32)c2ccccc21	Autofluor counter 21145
CCN(C)c1ccc(/C=N\n2nnnc2N)cc1	Mtb FBA inh 28
O=C(/C=C/c1cccc(Cl)c1)Nc1ccncc1	Autofluor counter 21112
O=C(CC(Nc1ccc(F)cc1)C(=O)OCC(=O)c1cccs1)c1ccccc1 (stereo unspecified)	none
O=C(Nc1cccc(C(=O)NC2CC2)c1)c1ccccc1	none
CCOC(=O)C1(CC)NC(c2ccc(OC)cc2OC)C2C(=O)N(C)C(=O)C21 (stereo unspecified)	none
CNC(=S)NNC(=O)c1cccn(Cc2ccc(Cl)c(Cl)c2)c1=O	Autofluor counter 22977
COCCNC(=S)N/N=C(\C)c1ccc(Cl)s1	GDH-TPI inh 45 (no result: Autofluor counter, BoNT-F LC inh, Anthrax LF inh2, BoNT-A LC inh2)
COc1cccc(C(=O)Nc2nnc(-c3ccccc3)s2)c1	GDH-TPI inh 35.6
Cc1ccc(S(=O)(=O)N2CCOCC2)cc1NC(=O)COC(=O)CCC(=O)c1ccc(F)cc1	none
CCOc1cc(/C=N/N=C2/NC(=O)C(CC(=O)O)S2)ccc1OCc1ccc(Cl)cc1 (stereo unspecified)	GDH-TPI inh 32
COc1cc(/C=N/NC(=O)c2ccc(NS(=O)(=O)c3cccs3)cc2)cc(OC)c1O	GDH-TPI inh 39
